Molecules are shown by their SMILES. Calls of active or inactive are those of the source. The rule behind the calls is not given here. Residues, ends and D or L forms follow the SMILES beside them.

For this experiment the following is noted: Ebola virus entry assay, blue channel fluorescence.
`NS(=O)(=O)c1cc(C(=O)O)cc(N2CCCC2)c1Oc1ccccc1`: the compound was classed as inactive. Take `c1ccc2c(CC3=NCCN3)cccc2c1`: the concentration at half-maximal activity (AC50) (in general, the concentration at which the activity in the assay is half-maximal) was 39.8 µM (active). Turning to `COCC(=O)Nc1c(I)c(C(=O)NCC(O)CO)c(I)c(C(=O)N(C)CC(O)CO)c1I` (stereo unspecified), the result was inactive. On the same count and under the same terms, next, `COC(=O)[C@H](Cc1ccccc1)NC(=O)[C@@H](N)CC(=O)O` (H-Asp-Phe-OMe): “inactive”; `Cc1cnc(NC(=O)C2=C(O)c3ccccc3S(=O)(=O)N2C)s1`: “inactive”; `CO[C@@]1(NC(=O)CSC[C@@H](N)C(=O)O)C(=O)N2C(C(=O)O)=C(CSc3nnnn3C)CS[C@@H]21`: “inactive”. For the compound `O=C(NCC1CCCCN1)c1cc(OCC(F)(F)F)ccc1OCC(F)(F)F` (stereo unspecified), the concentration at half-maximal activity (AC50) is 39.8 µM (active). On to `O=[N+]([O-])c1cncn1CCN1CCOCC1`, for which the call was inactive. On the same count and under the same terms, the same measure for `C[C@]12C=CC(=O)C=C1CC[C@@H]1[C@@H]2[C@@H](O)C[C@@]2(C)[C@H]1CC[C@]2(O)C(=O)CO`: “inactive”. For the compound `O=C(O)c1ccc[n+]([O-])c1`, the result was inactive. Same read-out and setting: next, `NC(=O)c1cc([N+](=O)[O-])cc([N+](=O)[O-])c1`: “inactive”; `O=C(O)c1cccnc1`: “inactive”.

Consider `CCCC(=O)O[C@]1(C(=O)CO)CC[C@H]2[C@@H]3CCC4=CC(=O)CC[C@]4(C)[C@H]3[C@@H](O)C[C@@]21C`, for which the compound was called inactive. Same read-out and setting: the same measure for `COC(=O)c1cc(Cl)ccc1OC`: “inactive”. Same read-out and setting: the same measure for `C[C@@H]1C[C@H]2[C@@H]3C[C@H](F)C4=CC(=O)C=C[C@]4(C)[C@@]3(F)[C@@H](O)C[C@]2(C)[C@@]1(O)C(=O)CO`: “inactive”; for `CC(=O)OCC(=O)[C@@]1(O)[C@H](OC(C)=O)C[C@H]2[C@@H]3CCC4=CC(=O)C=C[C@]4(C)[C@@]3(F)[C@@H](O)C[C@@]21C`: “inactive”.

Values taken from PubChem BioAssay (NCATS).
